In PubChem BioAssay AID1043 (National Center for Advancing Translational Sciences (NCATS), 2008):
Inconclusive results are not listed. Activity calls are given as the source filed them. The call rests on the fitted dose curve.

Assay: H358 Cell Viability Secondary Assay for qHTS Assay for Epigenetic Modulators
Settings: H358 NSCLC viability, MTS absorbance, 4 days
Description: NIH Molecular Libraries Screening Centers Network [MLSCN] NIH Chemical Genomics Center [NCGC] MLSCN Grant: 1 X01 MH079860-01 Assay Provider: Elisabeth D. Martinez, University of Texas SW Medical Center NCGC Assay Overview: This secondary assay characterizes selected actives identified in the qHTS of the Locus Derepression (LDR) assay (PubChem AID 597). The LDR assay detects the derepression of a GFP reporter that is stably integrated in a region of the genome of murine c127i mammary cells that is presumably silenced. Compounds that cause derepression of the locus to express GFP are identified by enumerating GFP positive cells using a laser-scanning microplate cytometer. Selected LDR actives were assayed for killing of H358 non-small cell lung carcinoma (NSCLC) cells. Certain epigenetic drugs, like histone deacetylase inhibitors, can block cancer cell growth. H358 cell viability was measured using Cell Titer 96 AQueous One (Promega), an assay which detects the ability of metabolically active cells to reduce a tetrazolium salt substrate (MTS), into a soluble formazan product that can be measured by colorimetry.
NCGC Assay Protocol Summary Viability assays: H358 cells were plated in 96-well flat bottom tissue culture dishes (Corning) and grown overnight at 37 C and 5% CO2, then treated with increasing concentrations of compounds, incubated for four days, and assayed for viability using the Cell Titer 96 AQueous One kit (Promega) according to the manufacturer's protocol. Absorbance at 490 nm and 650 nm (reference) was measured by a Spectra Max (Molecular Devices). Data were normalized to the untreated control (100% viability). Each cell line was tested in one or two independent assays, each containing 4 or 8 replicates. For further details, see R.L. Johnson, W. Huang, A. Jadhav, C.P. Austin, J. Inglese, E.D. Martinez, A Quantitative High-Throughput Screen Identifies Potential Epigenetic Modulators of Gene Expression, Analytical Biochemistry (2007), doi: 10.1016/j.ab.2007.12.028

Row | Compound | Potency | outcome
1 | COc1ccc(C(NC(=O)C(C)C)c2ccc3cccnc3c2O)cc1 (centres undefined) | 200 nM (active) | 
2 | O=C(CSc1cccc2cccnc12)NCc1ccccc1 |  | inactive
3 | CN1CCN(Cc2cc(Cl)c3cccnc3c2O)CC1 | 2000 nM (active) | 
4 | CN1C(=S)SC(c2ccccc2)N(C)C1c1ccccc1 (centres undefined) |  | inactive
5 | CC(C)C(=O)NC(c1ccco1)c1ccc2cccnc2c1O (centres undefined) | 500 nM (active) | 
6 | O=Nc1ccc(O)c2ncccc12 | 3000 nM (active) | 
7 | CC(C)C(=O)NC(c1ccc(N(C)C)cc1)c1ccc2cccnc2c1O (centres undefined) | 200 nM (active) | 
8 | CC(/C=C/C(=O)NO)=C\[C@@H](C)C(=O)c1ccc(N(C)C)cc1 | 40 nM (active) | 
9 | CC(C)C(=O)NC(c1ccco1)c1cc([N+](=O)[O-])c2cccnc2c1O (centres undefined) | 6000 nM (active) | 
